Read-out in test [1]: Monokine induced gamma interferon (MIG), CXCL9 (gene 4283)
Kind of test: BSK_3C_MIG: BioMAP Diversity Plus: 3C Assay for Monokine induced gamma interferon (MIG) Biomarker Activity (AID 2283021). The settings on record: primary human endothelial cells (HUVEC); actives raise or lower the signal. Summed up: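 HUVEC primary endothelial cultures dosed with chemical; MIG quantified by ELISA at 24 h. Data fitted bidirectionally against DMSO control, with parallel SRB total-protein staining for cytotoxicity.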

Test [2] is described as follows: BSK_3C_SRB: Viability Assessment in the BioMAP Diversity Plus: 3C Assay (AID 2283023).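 Note: fitted both ways against DMSO so a hit may be signal rise or drop.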 The settings on record: primary human endothelial cells (HUVEC). Summed up: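 Primary human umbilical vein endothelial cells in the 3C system were read 24 h after compound dosing. Total protein was stained with 0.1% sulforhodamine B after 10% TCA fixation and read at 560 nm, with bidirectional fitting against DMSO as baseline.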

Read-out in test [3]: Matrix Metallopeptidase 1 (MMP1), MMP1 (gene 4312)
Kind of test: BSK_BE3C_MMP1: BioMAP Diversity Plus: BE3C Assay for Matrix Metallopeptidase 1 (MMP1) Biomarker Activity (AID 2283024). Conditions: primary human bronchial epithelial cells; actives raise or lower the signal. Summed up:
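Human primary bronchial epithelial cells (BE3C system) dosed for 24 h; MMP-1 quantified by ELISA. Bidirectional fit against DMSO; cytotoxicity tracked in parallel cultures by SRB total-protein staining.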

Test [4] can be described thus: BSK_3C_Vis: BioMAP Diversity Plus: 3C Assay for Morphology Visualization (AID 2283025).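 For AC50: light microscopy image of cell morphology used as background control.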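 Note: fitted both ways so gain or loss versus DMSO counts.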 Conditions: primary human endothelial cells (HUVEC). Summed up: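 Human umbilical vein endothelial cell morphology was inspected by light microscopy 24 h after chemical dosing; scored bidirectionally relative to DMSO.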
Read-out in test [5]: Pselectin, SELP (gene 6403)
Kind of test: BSK_4H_Pselectin: BioMAP Diversity Plus: 4H Assay for Pselectin Biomarker Activity (AID 2283026). Conditions: primary human endothelial cells (HUVEC); actives raise or lower the signal. Summed up: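 Primary human umbilical vein endothelial cells were treated 24 h, and cell-surface P-selectin was then quantified by ELISA. Bidirectional fit versus DMSO; cytotoxicity checked in parallel cultures by SRB total-protein staining.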

Test [6] can be described thus: BSK_4H_SRB: Viability Assessment in the BioMAP Diversity Plus: 4H Assay (AID 2283027).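 For AC50: curves fitted both ways versus DMSO so AC50 may be loss or gain.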 The settings on record: primary human endothelial cells (HUVEC). An outline of the steps: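 Human umbilical vein endothelial cells, 24 h after chemical dosing; total protein measured by 0.1% sulforhodamine B staining after 10% TCA fixation, read at 560 nm. Bidirectional fitting against DMSO.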

Test [7] in a line: BSK_BE3C_SRB: Viability Assessment in the BioMAP Diversity Plus: BE3C Assay (AID 2283028). The settings on record: primary human bronchial epithelial cells. An outline of the steps: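 Human primary bronchial epithelial cells were exposed to test chemicals for 24 h. Total protein in parallel cultures was then measured by staining with 0.1% sulforhodamine B after 10% TCA fixation, with absorbance read at 560 nm. Activity was fitted bidirectionally against DMSO.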

Read-out in test [8]: Thrombomodulin, THBD (gene 7056)
Kind of test: BSK_3C_Thrombomodulin: BioMAP Diversity Plus: 3C Assay for Thrombomodulin Biomarker Activity (AID 2283029). Conditions: primary human endothelial cells (HUVEC); actives raise or lower the signal. An outline of the steps: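 Human umbilical vein endothelial cells were exposed to chemicals for 24 h; cell-surface thrombomodulin quantified by ELISA, with bidirectional fitting against DMSO baseline.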

Read-out in test [9]: Urokinase-type plasminogen activator receptor (uPAR), PLAUR (gene 5329)
Briefly: BSK_4H_uPAR: BioMAP Diversity Plus: 4H Assay for Urokinase-type plasminogen activator receptor (uPAR) Biomarker Activity (AID 2283030). The settings on record: primary human endothelial cells (HUVEC); actives raise or lower the signal. Summed up:
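Primary human umbilical vein endothelial cells were exposed to chemical for 24 h before cell-surface uPAR was quantified by ELISA. Activity was fitted bidirectionally against the DMSO negative control baseline.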

Read-out in test [10]: Vascular endothelial growth factor receptor 2 (Homo sapiens) (UniProt P35968)
Kind of test: BSK_4H_VEGFRII: BioMAP Diversity Plus: 4H Assay for Vascular endothelial growth factor receptor 2 (VEGFR2) Biomarker Activity (AID 2283031). Conditions: primary human endothelial cells (HUVEC); actives raise or lower the signal. Summed up:
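Primary human umbilical vein endothelial cells in the BioMAP 4H system were dosed with test chemical, and 24 h later VEGFRII was measured by ELISA. Activity was fitted bidirectionally against DMSO as negative control and baseline.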

Read-out in test [11]: Human Leukocyte Antigen - DR isotype (HLADR), HLA-DRA (gene 3122)
Briefly: BSK_BE3C_HLADR: BioMAP Diversity Plus: BE3C Assay for Human Leukocyte Antigen - DR isotype (HLADR) Biomarker Activity (AID 2283032). Conditions: primary human bronchial epithelial cells; actives raise or lower the signal. An outline of the steps:
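Human primary bronchial epithelial cells (BE3C system) exposed to compound for 24 hours; cell-surface HLA-DR measured by ELISA, fitted bidirectionally relative to DMSO. Total protein by SRB in parallel cultures tracked cytotoxicity.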

Read-out in test [12]: Vascular cell adhesion molecule 1 (VCAM1), VCAM1 (gene 7412)
Kind of test: BSK_4H_VCAM1: BioMAP Diversity Plus: 4H Assay for Vascular cell adhesion molecule 1 (VCAM1) Biomarker Activity (AID 2283033). The settings on record: primary human endothelial cells (HUVEC); actives raise or lower the signal. An outline of the steps:
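Primary human umbilical vein endothelial cells, 4H stimulation system, treated for 24 h; cell-surface VCAM-1 quantified by ELISA. Bidirectional fitting against DMSO; cytotoxicity tracked by SRB total-protein staining in parallel cultures.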

Read-out in test [13]: Interferon-gamma inducible Protein 10 (IP10), CXCL10 (gene 3627)
Kind of test: BSK_BE3C_IP10: BioMAP Diversity Plus: BE3C Assay for Interferon-gamma inducible Protein 10 (IP10) Biomarker Activity (AID 2283034). Conditions: primary human bronchial epithelial cells; actives raise or lower the signal. An outline of the steps: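 Primary human bronchial epithelial cells, with IP-10 measured by ELISA 24 hours after chemical dosing. Bidirectional fit against DMSO; cytotoxicity checked by SRB total protein staining in parallel cultures.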

Read-out in test [14]: Monokine induced gamma interferon (MIG), CXCL9 (gene 4283)
Briefly: BSK_BE3C_MIG: BioMAP Diversity Plus: BE3C Assay for Monokine induced gamma interferon (MIG) Biomarker Activity (AID 2283035). Conditions: primary human bronchial epithelial cells; actives raise or lower the signal. An outline of the steps: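 Primary human bronchial epithelial cells treated for 24 h; MIG levels measured by ELISA, fitted bidirectionally versus DMSO. Parallel SRB total-protein staining assessed cytotoxicity.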

Read-out in test [15]: Transforming growth factor beta 1 (TGFb1), TGFB1 (gene 7040)
Kind of test: BSK_BE3C_TGFb1: BioMAP Diversity Plus: BE3C Assay for Transforming growth factor beta 1 (TGFb1) Biomarker Activity (AID 2283036). The settings on record: primary human bronchial epithelial cells; actives raise or lower the signal. Summed up:
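Primary human bronchial epithelial cells dosed with chemical; TGF-b1 measured by ELISA 24 h after dosing. Bidirectional curve fitting against DMSO negative control; SRB total-protein staining in parallel cultures gauged cytotoxicity.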

Read-out in test [16]: Plasminogen activator inhibitor-1 (PAI1), SERPINE1 (gene 5054)
Briefly: BSK_BE3C_PAI1: BioMAP Diversity Plus: BE3C Assay for Plasminogen activator inhibitor-1 (PAI1) Biomarker Activity (AID 2283037). Conditions: primary human bronchial epithelial cells; actives raise or lower the signal. An outline of the steps: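 Primary human bronchial epithelial cells (BE3C system) exposed 24 h; PAI-1 quantified by ELISA. Parallel sulforhodamine B staining of total protein flags cytotoxicity. Bidirectional fit versus DMSO.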

Read-out in test [17]: urokinase plasminogen activator (uPA), PLAU (gene 5328)
Briefly: BSK_BE3C_uPA: BioMAP Diversity Plus: BE3C Assay for urokinase plasminogen activator (uPA) Biomarker Activity (AID 2283038).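 Note: uPA protein level quantified by ELISA in cell cultures; uPA read one day after compound addition.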 The settings on record: primary human bronchial epithelial cells; actives raise or lower the signal. An outline of the steps:
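Human primary bronchial epithelial cells were exposed to chemical for 24 h, then uPA levels were measured by ELISA. Responses were fitted bidirectionally against DMSO as negative control and baseline. Parallel SRB staining of total protein gauged overt cytotoxicity.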

Read-out in test [18]: Urokinase-type plasminogen activator receptor (uPAR), PLAUR (gene 5329)
Briefly: BSK_BE3C_uPAR: BioMAP Diversity Plus: BE3C Assay for Urokinase-type plasminogen activator receptor (uPAR) Biomarker Activity (AID 2283039).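 Note: cells exposed to compound for one day before measurement.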 Conditions: primary human bronchial epithelial cells; actives raise or lower the signal. Summed up:
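Primary human bronchial epithelial cells dosed for 24 h; uPAR quantified by ELISA with bidirectional fitting against DMSO. Overt cytotoxicity assessed in parallel cultures by SRB total-protein staining (0.1% SRB, 560 nm).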

Read-out in test [19]: Interleukin-6 (IL6), IL6 (gene 3569)
Briefly: BSK_CASM3C_IL6: BioMAP Diversity Plus: CASM3C Assay for Interleukin-6 (IL6) Biomarker Activity for (AID 2283040). Conditions: primary human coronary artery smooth muscle cells; actives raise or lower the signal.

Read-out in test [20]: Tissue plasminogen activator (tPA), PLAT (gene 5327)
Kind of test: BSK_BE3C_tPA: BioMAP Diversity Plus: BE3C Assay for Tissue plasminogen activator (tPA) Biomarker Activity (AID 2283041).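 Note: tPA level quantified by ELISA one day after compound addition.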 The settings on record: primary human bronchial epithelial cells; actives raise or lower the signal. An outline of the steps: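 Primary human bronchial epithelial cells in the BE3C system, exposed to compound for 24 h. tPA was quantified by ELISA; DMSO served as baseline, with gain or loss of signal fitted. Cytotoxicity checked in parallel cultures by SRB total-protein staining.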

Active and inactive are the calls of the source. Rule for the calls: active = hit-call score of the fitted dose curve at least 0.9, where 1 is the maximum; inactive = score below 0.9.

Turning to `Clc1cccc(C(Cl)(Cl)Cl)n1`, the result in test [1], in test [2], in test [3], in test [4], in [5] and in test [6] was inactive. In addition, the result in test [7], in test [8], in test [9], in [10], in test [11] and in [12] was inactive. Moreover, the outcome in test [13], in test [14], in test [15], in [16], in [17] and in test [18] was inactive. For the same compound, the outcome in test [19] and in test [20] was inactive.

On to `COc1ccc(-c2ccccc2)cc1NNC(=O)OC(C)C`, for which the outcome in [1], in test [2], in test [3], in test [4], in [5] and in test [6] was inactive. Also, the result in test [7], in [8], in test [9], in test [10], in test [11] and in [12] was inactive. The outcome in test [13], in [14], in test [15], in [16], in [17] and in test [18] was inactive. Besides, the result in test [19] and in [20] was inactive.

Usually AC50 stands for the concentration giving half of the maximal activity seen. Consider `CC(C)C1(C)N=C(c2ncccc2C(=O)O)NC1=O` (centres undefined), for which the outcome in test [1], in [2], in test [3], in test [4], in test [5] and in test [7] was inactive. Besides, the outcome in [8], in test [9], in test [10], in [11], in test [12] and in test [13] was inactive. The outcome in test [14], in test [15], in test [16], in test [17], in [18] and in test [19] was inactive. The result in test [20] was inactive. Also, the AC50 in [6] is 454 nM (active).

With `CCCCC(C#N)(Cn1cncn1)c1ccc(Cl)cc1` (centres undefined), the result in [1], in test [2], in test [3], in test [5], in test [6] and in [7] was inactive. The outcome in test [8], in test [9], in test [10], in test [11], in test [12] and in test [13] was inactive. The result in test [14], in test [15], in [16], in [17], in test [18] and in test [19] was inactive. For the same compound, in test [4], the AC50 was 9.8 µM (active).

Consider `CC(C)(C)C(=O)C(Oc1ccc(Cl)cc1)n1cncn1` (centres undefined), for which the result in test [1], in [2], in test [3], in test [4], in [5] and in test [6] was inactive. Moreover, the outcome in test [7], in test [8], in test [9], in test [10], in test [11] and in test [12] was inactive. For the same compound, the result in test [13], in test [14], in test [15], in test [16], in [17] and in test [18] was inactive. Also, the outcome in test [19] and in test [20] was inactive.

The values are drawn from PubChem BioAssay (EPA / NIEHS).
